# Records with an inconclusive call do not appear. Calls of active or inactive are those of the source. Rule for the calls: active = hit-call score of the fitted dose curve at least 0.9, where 1 is the maximum; inconclusive = response in the unintended direction; inactive = score below 0.9.
# Read-out: HMG-CoA synthase (HMGCS2), HMGCS2 (gene 3158)
# Test: CLD_HMGCS2_24hr: CellzDirect (CLD) Gene Expression Assay for HMG-CoA synthase (HMGCS2) at 24 hours (AID 2283691)
# Method: CLD_24hr is a cell-based, multiplexed-readout assay that uses hepatocyte, a human liver primary cell, with measurements taken at 24 hours after chemical dosing in a 96-well plate.CLD_HMGCS2_24hr is one of 16 assay component(s) measured or calculated from the CLD_24hr assay. It is designed to make measurements of mRNA induction, a form of inducible reporter, as detected with chemiluminescence signals by Quantitative Nuclease Protection Assay (qNPA) technology.Data from the assay component CLD_HMGCS2_24hr was analyzed at the endpoint, CLD_HMGCS2_24hr, in the positive analysis fitting direction relative to DMSO as the negative control and baseline of activity. Using a type of inducible reporter, gain-of-signal activity can be used to understand changes in the reporter gene as they relate to the gene HMGCS2. Furthermore, this assay endpoint can be referred to as a primary readout. To generalize the intended target to other relatable targets, this assay endpoint is annotated to the lyase intended target family, where subfamily is HMG-CoA synthase.
# Human hepatocyte cultures were treated daily for two consecutive days with fresh dosing solutions containing appropriate concentrations of the 320 ToxCast chemicals (chemical identities were blinded to CellzDirect and other ToxCast collaborators), vehicle control (0.2% DMSO), and positive control inducers as summarized in Table 1. Due to the large number of treatment groups and chemicals examined, the ToxCast chemicals were divided into two groups (spanning two independent cultures of hepatocytes from separate donor preparations (Hu778: ToxCast plates 1 and 2; Hu776: ToxCast plates 3 and 4). Each preparation of human hepatocyte cultures was treated with respective vehicle control, medium only control, set of six positive controls/reference chemicals for the five hepatic receptor pathways, and a subset of eight of the ToxCast chemicals (indoxacarb, pyrithiobac-sodium, norflurazon, cyhalofop-butyl, methomyl, thiram, acetochlor, and propiconazole). These replicate data, coupled with internal replicates designed within the blinded ToxCast chemical library, provided additional data to evaluate interindividual differences between hepatocyte preparations and their potential impact on chemical profiles.Cell morphology and integrity were evaluated using phase-contrast microscopy as an indicator of hepatocyte cell health (Tyson & Green, 1987). Cultures for each treatment group (i.e., media, vehicle [0.2% DMSO], positive control inducers [multiple concentrations], and the ToxCast chemicals [multiple concentrations]) were observed and cell morphology was assessed relative to vehicle control cultures at each harvest time point (0, 6, 24, or 48 h). […] Images were evaluated at the conclusion of the study to assess changes in cell integrity and account for the effects of chemical exposure on uncharacteristic changes in concentration-dependent gene expression profiles. The results from these determinations of apparent cytotoxicity were annotated (yes/no) alongside the corresponding qNPA data for reference.At the conclusion of each treatment period, hepatocyte cultures (96-well) were washed with 1 volume of HBSS, lysed by addition of 25 ul ArrayPlate lysis buffer (HTG, Tucson, AZ), and 70 ul/well of Denaturation Oil, denatured by incubation at 95C for 10 min, and frozen at approximately -70C until analysis by nuclease protection assay (qNPA) (Roberts et al., 2007). For qNPA analysis, cell lysates were thawed at 50C for approximately 30 min, qNPA probes were added, and samples were incubated at 95C for 10 min to begin the detection process by denaturing the target RNA, dissociating the duplexes and secondary structure hybridization. At the conclusion of the hybridization period, S1 nuclease reagent was added to each sample to digest all nonprotected nucleotides at 50C for 60-90 min. […]
row,SMILES,outcome
1,O=c1ccc(=O)[nH][nH]1,inactive
2,CC(COc1ccc(Oc2ccccc2)cc1)Oc1ccccn1 (stereo not given),inactive
3,COP(=O)(OC)C(O)C(Cl)(Cl)Cl (stereo not given),inactive
4,CC1=NNC(=O)N(/N=C/c2cccnc2)C1,inactive
5,CCCCOC(=O)[C@@H](C)Oc1ccc(Oc2ccc(C#N)cc2F)cc1,inactive
6,CCOP(=S)(OCC)OC(Cl)C(Cl)(Cl)Cl (stereo not given),inactive
7,CNC(=O)ON=C(SC)C(=O)N(C)C,inactive
8,O=C(O)c1cc(Oc2ccc(C(F)(F)F)cc2Cl)ccc1[N+](=O)[O-],inactive
9,COc1cc(OC)nc(Sc2cccc(Cl)c2C(=O)O)n1,inactive
10,CN(C)[C@@H]1C(=O)C(C(N)=O)=C(O)[C@@]2(O)C(=O)C3=C(O)c4c(O)cccc4[C@@](C)(O)[C@H]3[C@H](O)[C@@H]12,inactive
11,CCOP(=O)(OCC)Oc1cc(C)nc(C(C)C)n1,inactive
12,CC(Oc1cccc(Cl)c1)C(=O)O (stereo not given),inactive
13,CC[C@H](C)[C@H]1O[C@]2(C=C[C@@H]1C)C[C@@H]1C[C@@H](C/C=C(\C)[C@@H](O[C@H]3C[C@H](OC)[C@@H](O[C@H]4C[C@H](OC)[C@@H](NC)[C@H](C)O4)[C@H](C)O3)[C@@H](C)/C=C/C=C3\CO[C@@H]4[C@H](O)C(C)=C[C@@H](C(=O)O1)[C@]34O)O2,inactive
14,CCCSP(=O)(OCC)SCCC,inactive
15,CCOP(=S)(OCC)SCCSCC,inactive
16,CSC1=N[C@@](C)(c2ccccc2)C(=O)N1Nc1ccccc1,inactive
17,CCc1cnc(C2=NC(C)(C(C)C)C(=O)N2)c(C(=O)O)c1 (stereo not given),inactive
18,CC(=NC#N)N(C)Cc1ccc(Cl)nc1,inactive
19,C[N+]1(C)CCCCC1,inactive
20,CCCCOC(=O)c1ccccc1C(=O)O,inactive

# Source: PubChem BioAssay (EPA / NIEHS)
